According to PubChem BioAssay (NCI):
Compounds without any hit were thinned out: in the full panel of roughly 83,000, 20% have a hit.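 Testing used 96-well plates and a 48-hour single-concentration exposure. Example: -40 means 40% of the starting cells died.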 A number with no mark means an inactive call. Active and inactive are the calls of the source. How the source made its calls: active means growth percent below 10; inactive means the rest.

Key:
Assay in all cases: NCI-60 one-dose screen, 48 h (100 = growth as untreated, 0 = no growth, -100 = all killed)
Settings in all cases: 10 µM unless noted
T-47D breast = test system: T-47D breast
BT-549 breast = test system: BT-549 breast
MDA-MB-435 melanoma = test system: MDA-MB-435 melanoma
SW-620 colon = test system: SW-620 colon
HCT-116 colon = test system: HCT-116 colon
HCC-2998 colon = test system: HCC-2998 colon
KM12 colon = test system: KM12 colon
MDA-MB-468 breast = test system: MDA-MB-468 breast
MCF7 breast = test system: MCF7 breast

SMILES | growth (T-47D breast) | growth (BT-549 breast) | growth (MDA-MB-435 melanoma) | growth (SW-620 colon) | growth (HCT-116 colon) | growth (HCC-2998 colon) | growth (KM12 colon) | growth (MDA-MB-468 breast) | growth (MCF7 breast)
O=C(Cn1c(/C=C/c2ccccc2)nc2ccccc2c1=O)Nc1ccccc1 | -11.3% (active) | 91.3% | 105% | 75.9% | 44.6% | 95.2% | 101% | 61.8% | –
CC1(c2cc3cc(Br)ccc3oc2=O)NC(=O)c2c(/C=C/C(=O)OC3CC4CCC3(C)C4(C)C)cccc2N1 (centres undefined) | 46.2% | 83.9% | 99.2% | – | 53.8% | 95.9% | 72.8% | – | 50.6%
CSc1ccccc1NC(=O)c1ccc2nnn(/C(C#N)=C/c3ccccn3)c2c1 | -73.2% (active) | -99.5% (active) | -55.8% (active) | – | -96.5% (active) | -97.8% (active) | -66.9% (active) | -92% (active) | -81.4% (active)
CSc1ccc(NC(=O)c2ccc3nnn(/C(C#N)=C/c4ccccn4)c3c2)cc1 | -73.4% (active) | -70.4% (active) | -78.4% (active) | – | 0.694% (active) | -70.6% (active) | -70.4% (active) | -71.3% (active) | -71.3% (active)
COc1ccc(N2N=C(c3ccc4c(c3)OCO4)CC2c2cccc(NC(=O)CCNS(=O)(=O)c3ccc(Cl)cc3)c2)cc1 (centres undefined) | 28.9% | 34.5% | 41.1% | – | 26.9% | 8.63% (active) | 21.2% | 10.1% | 8.85% (active)
N#Cc1c(-c2cccc(O)c2O)cc(-c2ccc3ccccc3c2)[nH]c1=O | 68.9% | 52.8% | 72% | – | 34.5% | 74.3% | 19.5% | 58.6% | 59.8%
COc1ccc(-c2nc(SCC(C)C)nc(NCCc3c[nH]c4ccccc34)c2C#N)cc1 | 22.6% | 80.8% | 80.7% | – | 25.1% | 62.6% | 52.8% | 58.4% | 22.8%
C=C1CC[C@@H]2[C@]3(C)COC(c4cn[nH]c4-c4ccc(OC)cc4)O[C@@H]3CC[C@@]2(C)[C@@H]1C/C=C1/C(=O)OCC1O (some centres undefined) | 6.85% (active) | -32.9% (active) | -52.2% (active) | – | -19% (active) | -24.2% (active) | -5.21% (active) | -7.84% (active) | 2.05% (active)
N#Cc1c(-c2cccnc2)cc(-c2ccc3ccccc3c2)[nH]c1=O | 93% | 57.6% | 99.4% | – | 80% | 96.4% | 92.9% | 94.1% | 60.5%
O=C(/C=C/c1ccc(-c2ccccc2)cc1)c1nc2ccccc2n1Cc1ccc(F)cc1 | 18.3% | 27.5% | 15.6% | – | 13.8% | 31.5% | 49.4% | 25.8% | 14.7%
N#Cc1c(-c2ccccc2Cl)cc(-c2c[nH]c3ccccc23)[nH]c1=O | 65% | 73.9% | 23.6% | – | 52.4% | 73.1% | 71% | 20.7% | 50.9%
O=C(N/N=C/c1ccc(-c2ccc(O)cc2)s1)c1[nH]c2ccc(Br)cc2c1-c1ccccc1 | 12.4% | -12.1% (active) | 2.37% (active) | – | 1.35% (active) | 7.81% (active) | 7.71% (active) | 5.96% (active) | 6.81% (active)
Cc1ncsc1-c1ccc(CNC(=O)[C@@H]2C[C@@H](O)CN2C(=O)[C@@H](NC(=O)C2(F)CC2)C(C)(C)C)c(OCCOCCOCCOCCOc2nc(Nc3cc(S(C)(=O)=O)ccc3N[C@@H](c3cccc4c3OC(F)(F)O4)c3ncccc3Cl)nc(N3CCNCC3)n2)c1 | 76.6% | -34.3% (active) | 86.9% | – | 69.5% | 71.2% | 71.2% | -19.8% (active) | 5.45% (active)
COc1cc(CNC(=O)/C=C/c2ccc3c(c2)OCO3)ccc1OCc1cn(-c2cccc(C(F)(F)F)c2)nn1 | 17.1% | -10.7% (active) | 39.9% | – | -25.3% (active) | 8.65% (active) | 48.8% | -21.4% (active) | 12.2%
COc1cc2c(c(OC)c1OC)C(=O)CC(c1cccc(NC(=O)c3cccc(NC(=O)[C@H](C)NC(=O)OC(C)(C)C)c3)c1)O2 (some centres undefined) | 19.8% | 36.9% | 65.6% | – | 41.2% | 105% | 41.2% | 58.1% | 39.3%
